Inconclusive results are not listed. Activity calls are given as the source filed them. Calls follow the shape of the dose curve; as a rule, active = well fitted inhibition curve with a large enough effect; inconclusive = small, poorly fitted or top-dose-only effect; inactive = flat fitted curve, though single readings scatter.

Three molecules from PubChem BioAssay (NCATS) can be followed below.

The assay has as its system CRL-7250. The assay is described as follows: qHTS assay to identify novel small-molecules to repurpose for Merkel cell carcinoma treatment (AID 1296009). Also: nearly all actives have a fitted effect of over 60% in size. To be noted: MCC and control cell lines, CellTiter-Glo viability, 72 h; series mostly up to 92 µM; activity change, negative = cytotoxicity: at the top concentration. The essentials:
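Cell viability measured by CellTiter-Glo following 72 hr compound treatment at 37 degree celsius, with NPC and MIPE libraries tested in 8- and 11-point concentration series.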
`C[C@@H]1CC[C@@]23CC[C@]4(C)[C@@](C=CC5[C@@]6(C)CC[C@H](O)C(C)(C)C6CC[C@]54C)(OC2=O)C3[C@H]1C` (stereo partly drawn): the “outcome” value was “inactive [at 17.4 µM]”.

In the case of `COc1ccc(OC)c(C2C(C#N)=C(N)Oc3n[nH]c(-c4ccc5ccccc5c4)c32)c1` (stereo not drawn), the call was inactive.

Consider `CC(C)(C)OC(=O)c1ncn2c1C(C)(C)Nc1ccccc1-2`, for which the outcome was inactive.
